The results in this text go back to PubChem BioAssay (NCATS).

Structures are written as SMILES. Results filed as inconclusive are left out. Where a call stands in place of a potency, no number is given. Calls of active or inactive are those of the source. The call rests on the fitted dose curve; in most records, active means well fitted cell-killing curve with a large enough effect; inconclusive means small, poorly fitted or top-dose-only effect; inactive means no such curve, though single readings can be large or run the other way.
Potency means the concentration at half of the fitted maximal effect.

The assay is described as follows: qHTS of pediatric cancer cell lines to identify multiple opportunities for drug repurposing: Primary screen for SK-N-SH cells (AID 1347098). Further: nearly all actives have a fitted effect of over 65% in size. The note with it: SK-N-SH viability, CellTiter-Glo luminescence, 48 h; series mostly up to 57 µM. An excerpt:
Drug repurposing or repositioning has been offered as a strategy for drug development in oncology programs. This approach has special potential for childhood cancers and other rare or orphan diseases, where the expected return on new drug development has been a disincentive to pharmaceuticals.
In this project we exploit the poly-pharmacology of drugs to discover new indications via phenotypic screening of a panel of 19 well-characterized cell lines derived from solid tumors seen in children and adolescents. The goal is to identify approved drugs with previously unrecognized anticancer properties that has the potential to reveal new mechanisms and biological processes involved in carcinogenesis or drug resistance. We employed a titration-based paradigm (quantitative high-throughput screening or qHTS), where all compounds were tested at multiple concentrations for their effect on cell viability. Concentration-response curves (CRCs) were derived directly from the primary screen, and both potency and efficacy values were used to identify compounds with robust bioactivity profiles. We screened the NIH Chemical Genomics Center (NCGC) Pharmaceutical Collection (NPC) and Mechanism Interrogation Plate (MIPE) small molecule collections of approved and investigational compounds against these cell lines; and measured metabolically active cells after 48 hours of compound treatment as a proxy for cell viability.
Assay Submitter: Nathalia J. Martinez, National Center for Advancing Translational Sciences, National Institutes of Health, Rockville, MD, USA; email: natalia.martinez@nih.gov
[1] Shen, M et al. Quantitative high-throughput phenotypic screening of pediatric cancer cell lines identifies multiple opportunities for drug repurposing. Oncotarget 2017 Dec 19;9(4):4758-4772. PMID 29435139.
The cells were obtained from University of North Carolina (UNC), Pediatric Preclinical Testing Program (PPT), and Coriell Institute (CI).
qHTS cell viability assay:
Cells were assayed in growth media at a density of 500-1,000 cells/well. Five microliters of cells were dispensed into 1,536-well, white, solid-bottom, TC-treated plates (Greiner Bio One) using a multidrop dispenser and incubated at 37 degrees C, 5% CO2, under a humidified atmosphere for 5 hours. Twenty-three nanoliters of compounds and controls (neutral control DMSO or positive control bortezomib at final concentration of 2.3 µM) were subsequently transferred by Kalypsys pintool. For primary screens, the MIPE collection was tested at 11-point dilutions (final concentrations range from 0.78 nM to 46 µM) and the NPC collection at 8-point dilutions (final concentrations range from 0.59 nM to 46 µM). Compounds tested in follow-up screens were assayed at 11-point dilutions. Cells were incubated for 48 hours, followed by addition of 3 µL of CellTiter-Glo (Promega). After a 15 min incubation at room temperature, samples were analyzed for luminescence intensity using a ViewLux High-throughput CCD imager equipped with clear filters.
As to `O=C(O)CCCCCCNC1c2ccccc2CCc2ccccc21`, the Potency result was “inactive”. As for `CC(C)NCC(O)c1ccc(N)c(C#N)c1` (stereo not given), the entry is “inactive”; as for `CN(C)CCc1c[nH]c2ccc(O)cc12`, “inactive”. In the case of `CC(C)[N+](C)(CCC(C(N)=O)(c1ccccc1)c1ccccc1)C(C)C`, the Potency result was “inactive”. As for `C[C@]12C=CC(=O)C=C1CC[C@@H]1[C@@H]2CC[C@@]2(C)[C@H]1CC[C@]2(C)O`, the entry is “inactive”; as for `CCN(CC)CCOC(=O)C(C)(c1ccccc1)c1ccccc1`, “inactive”; as for `CCC1(c2cccc(O)c2)CCCCN(C)C1` (stereo not given), “inactive”. Regarding `CC(Cc1ccccc1)NCCCCl` (stereo not given), the Potency entry is “inactive”. Regarding `CC1Sc2c(C(=O)O)c(=O)c3cc(F)c(N4CCNCC4)cc3n21` (stereo not given), the Potency entry was “inactive”. Consider `CC(C)(C)OC(=O)c1ncn2c1[C@@H]1CCCN1C(=O)c1c(Br)cccc1-2`, for which the Potency entry is “inactive”.

On to `C[C@]12Cc3nonc3C[C@@H]1CC[C@@H]1[C@@H]2CC[C@@]2(C)[C@H]1CC[C@]2(C)O`, for which the Potency entry is “inactive”.

Turning to `COc1cc(C[C@@H](C)N)c(OC)cc1Br`, the Potency result is “inactive”.

For `CCN(CC)C(C)C(=O)c1ccccc1` (stereo not given), the Potency result is “inactive”. For `CNC(C)Cc1ccccc1OC` (stereo not given), the Potency entry is “inactive”. `CCOC(=O)c1ncn2c1CN(C)C(=O)c1c(I)cccc1-2`: the Potency entry was “inactive”.

In the case of `c1cc2c(c(N3CCNCC3)c1)OCCO2`, the Potency result was “inactive”.

In the case of `COc1ccc2c3c1O[C@H]1[C@@H](O)C=C[C@H]4[C@@H](C2)N(C)CC[C@@]341`, the Potency is 17.4 µM (active).

On to `CN1C[C@@H](NS(=O)(=O)N(C)C)C[C@@H]2c3cccc4c3c(cn4C)C[C@H]21`, for which the Potency result is “inactive”. On to `COP(=O)(OC)C(O)C(Cl)(Cl)Cl` (stereo not given), for which the Potency result is “inactive”.

In the case of `CC1=C2[C@H]3OC(=O)[C@@H](C)[C@@H]3CC[C@@]2(C)C=CC1=O`, the Potency entry is “inactive”. Then `CN(C)CCc1c[nH]c2ccccc12`, with “inactive”; and `COP(=S)(OC)Oc1ccc(Sc2ccc(OP(=S)(OC)OC)cc2)cc1`, with “inactive”; and `CCC1(c2ccccc2)CCC(=O)NC1=O` (stereo not given), with “inactive”.

Regarding `C[C@H]1C(=O)O[C@@H]2CCN3CC=C(COC(=O)[C@](C)(O)[C@]1(C)O)[C@H]23`, the Potency entry was “inactive”.

For the compound `CC(C)C(Br)C(=O)NC(N)=O` (stereo not given), the Potency result was “inactive”.

For the compound `COc1cc(CC(C)N)cc2c1OCO2` (stereo not given), the Potency result was “inactive”. Regarding `CC(C)=C[C@@H]1[C@@H](C(=O)OCc2coc(Cc3ccccc3)c2)C1(C)C`, the Potency entry was “inactive”.

In the case of `Cc1cccc(Cc2cnc[nH]2)c1C`, the Potency result was “inactive”. For `CCOP(=S)(OCC)O/N=C(\C#N)c1ccccc1`, the Potency entry was “inactive”. With `Cc1ccc([N+](=O)[O-])[c]2c1[O][Hg]2`, the Potency was 1.09 µM (active). Then `OC(O)C(Cl)(Cl)Cl`, with “inactive”. As for `ClCc1cccc(Cl)c1`, the Potency result was “inactive”. As for `CCN(Cc1ccc(Cl)nc1)/C(=C/[N+](=O)[O-])NC`, the entry is “inactive”. For `CC[n+]1c(-c2ccccc2)c2cc(N)ccc2c2ccc(N)cc21`, the Potency is 7.7 µM (active).

Take `COP(=S)(OC)Oc1ccc(S(N)(=O)=O)cc1`: the Potency result is “inactive”.

As to `CN(C)C(=S)SSC(=S)N(C)C`, the Potency is 0.244 µM (active). Then `Cc1nnc2n1-c1sc(CCC(=O)N3CCOCC3)cc1C(c1ccccc1Cl)=NC2`, with “inactive”. Then `Cc1c(Cl)c(=O)oc2cc(OP(=O)(OCCCl)OCCCl)ccc12`, with “inactive”; and `NCc1cccnc1`, with “inactive”; and `Clc1ccc(CSC(Cn2ccnc2)c2ccc(Cl)cc2Cl)cc1` (stereo not given), with 34.4 µM (active).
